Tau fluor cs – Counterscreen qHTS for Inhibitors of Tau Fibril Formation, Fluorescence Polarization; Potency, µM (doses to about 57.7 µM); 0.93% of 280,000 active; tau K18 P301L Alexa594 fluorescence, heparin fibrillization; also: nearly all actives have a fitted effect of over 55% in size
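Human tau K18 P301L (15 uM unlabeled, 0.24 uM Alexa 594-labeled) in 100 mM sodium acetate pH 7 with 20 uM heparin, 6 hr at 37 C. ThT 30 uM added, 1 hr ambient; Alexa 594 FP and total fluorescence read at 555/632 nm.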
Tau fibril ThT – qHTS for Inhibitors of Tau Fibril Formation, Thioflavin T Binding; recombinant tau K18 P301L, heparin-induced fibrillization, ThT fluorescence; AID 1460, 2008; 2.1% of 270,000 active; Potency, µM (top dose mostly 57.4 µM), hits mostly inhibitors; also: nearly all actives have a fitted effect of over 55% in size
Target sequence (P10636 561-689 P618L limits assumed): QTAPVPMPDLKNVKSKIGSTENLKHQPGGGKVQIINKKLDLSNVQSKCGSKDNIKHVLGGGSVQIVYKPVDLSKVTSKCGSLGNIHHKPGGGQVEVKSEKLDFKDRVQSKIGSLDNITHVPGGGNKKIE
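Fibril formation assay: tau K18 P301L at 15 uM with trace Alexa 594 label, heparin inducer 20 uM, pH 7 sodium acetate buffer, 37 C for 6 hr; endpoint ThT signal.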
FBPA coupling cs – qHTS Assay for Inhibitors of Fructose-1,6-bisphosphate Aldolase from Giardia Lamblia: Coupling assay counterscreen | AID 2472, 2010 | 0.67% of 290,000 active | activity change, negative = inhibition, % at 58.2 µM, hits read low | coupling enzyme system counterscreen, AmpLite Red fluorescence; in the data active = activity change below about -30%
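Coupling enzymes only (glyceraldehyde-3-phosphate) + compound, at 57.5 uM final, 10 min RT; add substrate/coupling/AmpLite Red mix, 20 min RT; fluorescence ex 525/em 598 nm. Actives flag coupling-system interference.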
Sfp PPTase inh – qHTS Assay for Inhibitors of Bacillus subtilis Sfp phosphopantetheinyl transferase (PPTase) | Biochemical Sfp PPTase activity, qHTS | 3.5% of 310,000 active | Potency, µM, most hits filed as inhibitors;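 also: the enzyme is Sfp with the accession as filed and its product quenches rhodamine fluorescence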
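Step 1, compound plus 15 nM Sfp-PPTase, 15 min, room temperature. Step 2, add rhodamine-CoA (5 uM) and BHQ-2-YbbR (12.5 uM). Step 3, read 525/598 nm fluorescence at 0 and 30 min.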
Tau FP inhib – qHTS for Inhibitors of Tau Fibril Formation, Fluorescence Polarization | 0.39% of 280,000 active | Potency, µM (series often up to 57.7 µM), most hits filed as inhibitors | Microtubule-associated protein tau (Homo sapiens), P10636 | K18 P301L tau heparin fibrillization, Alexa594 FP, 6 h | AID 1468, 2008; also: nearly all actives have a fitted effect of over 55% in size
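Heparin (20 uM) drove fibril formation of recombinant tau K18 P301L, 15 uM unlabeled with 0.24 uM Alexa 594 label, for 6 hr at 37 C in 100 mM sodium acetate pH 7. Fluorescence polarization (555/632 nm) read 1 hr after 30 uM ThT.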
Hits are given with their value; n = inactive; u = inconclusive; x = no result given; [ ] = remark or other dose. A selection: hits, their analogues and other compounds. The true share with any hit is near 5.2%. Unless noted, calls follow the shape of the dose curve; as a rule, active = well fitted curve in the direction sought with a large enough effect; inconclusive = small, poorly fitted or top-dose-only effect, or another doubt; inactive = no such curve, though single readings can be large; an effect the other way counts as inactive or inconclusive.

SMILES	Tau fluor cs	Tau fibril ThT	FBPA coupling cs	Sfp PPTase inh	Tau FP inhib
COCCNC(=O)c1ccc(-c2nc(CS(=O)(=O)c3ccccc3)c(C)o2)cc1	n	n	x	x	n
C=CCOC(=O)c1cc(-c2ccc(/C=C3\C(=O)NC(=O)C(C#N)=C3C)o2)ccc1Cl	u	u	n	50µM	n
C=CCOC(=O)C1=C(C)N=c2s/c(=C3\C(=O)N(CC(=O)O)c4ccccc43)c(=O)n2C1c1ccc(OC)cc1 (stereo not drawn)	n	4µM	n	25µM	u
Cc1ccc(/C=C/C(=O)NCC2COc3ccccc3O2)o1 (stereo not drawn)	n	u	n	6.3µM	n
CN(Cc1ccccc1)S(=O)(=O)c1cccc2cccnc12	n	n	-31	n	n
O=C1N/C(=C/c2ccc(N3CCOCC3)cc2)C(=O)N1Cc1ccc(F)cc1	n	u	n	n	u
O=C(COC(=O)c1cccs1)c1ccccc1	n	n	n	n	n
Cc1ccc(CNc2ncnc3onc(-c4ccc(F)cc4)c23)cc1	n	n	x	x	n
Cc1nnc(N2CCC(C(=O)N3CCCCC3)CC2)c2nn(-c3ccccc3)c(C)c12	n	n	x	x	n
O=C(Nc1nc2cc3c(cc2s1)OCCO3)c1ccncc1	n	u	n	n	u
C=CCN1C(=O)N/C(=C/c2ccc(N3CCOCC3)o2)C1=O	n	7.9µM	n	u	u
CCN(CC)c1ccc(SS(=O)(=O)O)cc1	n	u	n	45µM	u
CCOc1ccc2c(c1)C(=O)c1cc(OCC(=O)O)ccc1-2	n	11.2µM	n	n	n
Oc1cccc(-c2nc(-c3cccs3)c(-c3cccs3)[nH]2)c1	12.6µM[quencher]	15.8µM	x	x	u
CC[C@H](C)[C@H](N)C(=O)N[C@H]1CCC(=O)NCC(C(=O)N[C@@H](Cc2ccc(O)cc2)C(=O)N[C@@H](CCCNC(=N)N)C(=O)N[C@@H](CC(C)C)C(=O)N[C@@H](CCCNC(=N)N)C(=O)N[C@@H](Cc2ccc(O)cc2)C(N)=O)NC(=O)[C@@H]2CCCN2C(=O)[C@@H](NC(=O)[C@@H](N)[C@@H](C)CC)CCC(=O)NCC(C(=O)N[C@@H](Cc2ccc(O)cc2)C(=O)N[C@@H](CCCNC(=N)N)C(=O)N[C@@H](CC(C)C)C(=O)N[C@@H](CCCNC(=N)N)C(=O)N[C@@H](Cc2ccc(O)cc2)C(N)=O)NC(=O)[C@@H]2CCCN2C1=O (stereo partly drawn)	x	x	n	n	x
COc1ccccc1NC(=O)c1cc2ccc(O)cc2o/c1=N\O	u	7.1µM	n	n	n
Cc1ccc(CNc2oc(-c3ccco3)nc2C#N)cc1	n	n	n	n	u
CC1CN(CC(=O)Nc2cc(S(=O)(=O)N3CCCC3)ccc2Cl)CC(C)O1 (stereo not drawn)	n	n	n	n	n
O=[N+]([O-])c1cccc(C(=S)N2CCCC2)c1	n	n	n	n	n
Cc1ccc(-c2nc(-c3cccs3)c(-c3cccs3)[nH]2)cc1	u	n	x	x	n
O=C1S/C(=C/c2ccc(N3CCOCC3)o2)C(=O)N1Cc1ccc(F)cc1	n	u	x	3.5µM	n
COc1ccc2cc3c(N)c(C(=O)N4CCCC4)sc3nc2c1	u	11µM	n	n	n
COCCN=c1scc(-c2cccs2)n1/N=C/c1ccc(O)c(O)c1O	n	n	-33	7.1µM	n
CCNC(=S)N/N=C(\C)c1ccco1	n	n	n	56µM	n
O=[N+]([O-])c1ccc(/C=C/C2=NN(c3ccccc3)C(c3ccco3)C2)cc1 (stereo not drawn)	u	3.55µM	n	39.8µM	n
SMILES	Tau fluor cs	Tau fibril ThT	FBPA coupling cs	Sfp PPTase inh	Tau FP inhib
CC(C)C[C@@H](C(=O)N[C@@H](Cc1c[nH]c2ccccc12)C(N)=O)N1C[C@]2(CCCN2C(=O)[C@H](Cc2ccccc2)NC(=O)[C@H](Cc2ccccc2)NC(=O)[C@H](CCC(N)=O)NC(=O)[C@H](CCC(N)=O)NC(=O)[C@@H]2CCCN2C(=O)[C@H](CCCCN)NC(=O)[C@@H]2CCCN2C(=O)[C@@H](N)CCCNC(=N)N)CC1=O	x	x	n	n	x
COc1ccc2c(c1)c1c(c(=O)n(-c3ccc(OC)c(OC)c3)c(=O)n1Cc1ccc(F)cc1)n2C	n	n	x	x	n
CNS(=O)(=O)c1ccc(NC(=S)Nc2ccc3c(c2)OCO3)cc1	n	n	n	44.7µM	n
N#Cc1cc(N)ccc1Sc1ccc(Cl)cc1	16µM[quencher]	n	n	n	n
CCOC(=O)c1sc(=S)n(-c2ccc(C)cc2)c1N	n	u	n	40µM	n
COCCCN(C(=S)Nc1cc(Cl)cc(Cl)c1)C(C)c1ccncc1 (stereo not drawn)	n	n	n	25µM	n
COC(=O)CC1C(=O)NCCN1C(=S)NC(=O)c1ccccc1[N+](=O)[O-] (stereo not drawn)	n	n	n	79µM	n
CN(C)c1nc(-c2ccoc2)nc2ccccc12	n	u	n	50µM	n
CSCCOC(=O)C1=C(C)Nc2ccc(C)cc2S1	u	u	n	50µM	n
O=C(/C=C/c1ccco1)Nc1nc(-c2ccc(F)c(F)c2)cs1	n	n	n	22µM	n
Cc1nnc(N2C(=O)C(O)=C(C(=O)c3ccco3)C2c2ccc(F)cc2)s1 (stereo not drawn)	n	u	n	n	n
COc1cccc2c1C(=O)c1ccc3ccccc3c1C2=O	u	u	n	n	u
COc1ccc(OC)c(NC(=O)c2c(NCc3ccc(C)o3)sc3c2CCC(C)C3)c1 (stereo not drawn)	u	u	x	x	n
COC(=O)CSc1nc2c(c(-c3ccc(C)o3)c1C#N)CCCC2	n	n	n	50µM	n
COc1ccc(NS(=O)(=O)c2ccc3oc(SC)nc3c2)cc1	x	x	n	50µM	x

Screening results from PubChem.
